PubChem BioAssay (Tox21)
Values without a mark were called inactive. Records with an inconclusive call do not appear. A call without a number means that no potency is given here. Calls of active or inactive are those of the source. Unless noted, the call rests on the fitted dose curve; in most records, active means well fitted curve in the direction sought with a large enough effect in the repeat runs; inconclusive means weak or mixed curves; inactive means no such curve, though single readings can be large; an effect the other way counts as inactive or inconclusive.

Tests used:
[1] = qHTS assay to identify small molecule agonists of H2AX (AID 1224845; active means well fitted activation curve with a large enough effect in the signal ratio in the repeat runs, not every such curve was filed as active; the % refers to the signal ratio)
Method in brief: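 Phospho-H2AX Ser139 measured by HTRF (ex 320 nm; em 665 and 620 nm) after 24 hr antibody incubation. Compounds, 15 concentrations, 0.76% DMSO, were applied to CHO-K1 cells for 3hr at 37C before lysis.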

[2] = qHTS assay to identify small molecule agonists of H2AX - cell viability counter screen (AID 1224847; calls by dose curve; further: top concentration of the series differs between compounds; nearly all actives have a fitted effect of over 30% in size)
Method in brief: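 Compounds tested at 15 concentrations were incubated 3 hr at 37C with wild-type CHO-K1 cells; cellular ATP-based luminescence (CellTiter-Glo) indicated viability.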

[3] = qHTS assay to identify small molecule antagonists of the estrogen related receptor (ERR) signaling pathway from Tox21 library (AID 1224848); further: nearly all actives have a fitted effect of over 50% in size
Method in brief: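 Antagonist-mode screen of the Tox21 10K library in an NTP-provided ERR reporter cell line; 18 h compound exposure at 37 C, luminescence measured with ONE-Glo.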

[4] = qHTS RealTime-Glo MT Cell Viability Assay in HepG2 cells - 24 hour (AID 1224867); further: nearly all actives have a fitted effect of over 50% in size
Method in brief: (§1)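 HepG2 cells were seeded at 600 cells/well together with NanoLuc luciferase and a cell-permeant prosubstrate, preincubated 5 h at 37 C/5% CO2, then pin-dosed with compounds in DMSO. Nonlytic luminescence from viable cells was read at each time point.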

[5] = A CellTox Green Cytotoxicity Assay to monitor cytotoxicity in HEK293 cells - 0 hour (AID 1224869); further: nearly all actives have a fitted effect of over 50% in size; further: potency means the concentration at half of the fitted maximal effect
Method in brief: (§2)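 Seeding of HEK293 cells together with cytotoxicity dye preceded a 5 h incubation at 37 C/5% CO2. Test compounds in DMSO were then added and fluorescence monitored across 40 h.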

[6] = qHTS RealTime-Glo MT Cell Viability Assay in HepG2 cells - 40 hour (AID 1224870); further: nearly all actives have a fitted effect of over 50% in size
Method in brief: (§3)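 Real-time viability: cells seeded at 600 per well together with NanoLuc and cell-permeant prosubstrate, compounds added after 5 h incubation. Luminescence tracked at 0, 8, 16, 24, 32 and 40 h of exposure.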

[7] = qHTS RealTime-Glo MT Cell Viability Assay in HEK293 cells - 16 hour (AID 1224872)
Method in brief: (§4)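 HEK293 cells were seeded at 600 cells/well together with NanoLuc luciferase and cell-permeant prosubstrate, preincubated 5 h at 37 C/5% CO2, then given compound in DMSO by pintool. Luminescence from viable-cell prosubstrate reduction was read repeatedly over 40 h.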

[8] = qHTS RealTime-Glo MT Cell Viability Assay in HepG2 cells - 8 hour (AID 1224873); further: nearly all actives have a fitted effect of over 55% in size
Method in brief: as §3

[9] = A CellTox Green Cytotoxicity Assay to monitor cytotoxicity in HEK293 cells - 24 hour (AID 1224875); further: nearly all actives have a fitted effect of over 45% in size; further: potency means the concentration at half of the fitted maximal effect
Method in brief: as §2

[10] = A CellTox Green Cytotoxicity Assay to monitor cytotoxicity in HepG2 cells - 24 hour (AID 1224878); further: nearly all actives have a fitted effect of over 45% in size; further: potency means the concentration at half of the fitted maximal effect
Method in brief: (§5)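 Nonlytic assay: viable cells exclude the dye, so fluorescence scales with cell death. HepG2 at 600 cells/well, compounds added after 5 h, signal read across 40 h.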

[11] = A CellTox Green Cytotoxicity Assay to monitor cytotoxicity in HepG2 cells - 40 hour (AID 1224879); further: nearly all actives have a fitted effect of over 40% in size; further: potency means the concentration at half of the fitted maximal effect
Method in brief: as §5

[12] = qHTS assay to identify small molecule agonists of the hypoxia (HIF-1) signaling pathway (AID 1224846; active means well fitted activation curve with a large enough effect in the signal ratio in the repeat runs, not every such curve was filed as active; the % refers to the signal ratio)
Method in brief: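 Hypoxia-pathway activation was scored as increased beta-lactamase from an HRE-controlled reporter in ME-180 cells; plated at 2,000 cells per well with 0.5% dialyzed FBS, they were exposed 17 hrs to compounds and then given CCF4-AM.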

[13] = qHTS RealTime-Glo MT Cell Viability Assay in HEK293 cells - 32 hour (AID 1224868)
Method in brief: as §4

[14] = A CellTox Green Cytotoxicity Assay to monitor cytotoxicity in HEK293 cells - 40 hour (AID 1224871); further: nearly all actives have a fitted effect of over 45% in size; further: potency means the concentration at half of the fitted maximal effect
Method in brief: as §2

[15] = qHTS RealTime-Glo MT Cell Viability Assay in HEK293 cells - 40 hour (AID 1224874); conditions: RealTime-Glo luminescence; max response: stronger effect = lower value; further: nearly all actives have a fitted effect of over 50% in size
Method in brief: (§6)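 Tox21 screen in HEK293 using RealTime-Glo MT chemistry, with cells and reagent co-dispensed. Luminescence proportional to viable cell number was captured at intervals during 40 h compound exposure at 37 C.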

[16] = A CellTox Green Cytotoxicity Assay to monitor cytotoxicity in HepG2 cells - 16 hour (AID 1224876); further: nearly all actives have a fitted effect of over 45% in size
Method in brief: as §5

[17] = qHTS RealTime-Glo MT Cell Viability Assay in HepG2 cells - 32 hour (AID 1224877); further: nearly all actives have a fitted effect of over 55% in size
Method in brief: as §1

[18] = qHTS RealTime-Glo MT Cell Viability Assay in HEK293 cells - 0 hour (AID 1224880)
Method in brief: as §6

[19] = qHTS assay to identify small molecule agonists of the estrogen related receptor (ERR) signaling pathway from Tox21 library (AID 1224849; calls by dose curve; further: nearly all actives have a fitted effect of over 15% in size); conditions: ERR reporter cell line, ONE-Glo luciferase, 18 h; at 92.4 µM (top of the series) unless noted
Method in brief: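 Six hours post-seeding at 37 C/5% CO2, ERR cells receive DMSO-solubilised compounds; after 18 h at 37 C, ONE-Glo reagent is applied and luminescence recorded.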

Compound | Potency [1] | Potency [2] | Potency [3] | Potency [4] | Potency [5] | Potency [6] | Potency [7] | Potency [8] | Potency [9] | Potency [10] | Potency [11] | Potency [12] | Potency [13] | Potency [14] | max response [15] [%] | Potency [16] | Potency [17] | Potency [18] | activity change, positive = activation [19]
CN1CCC(=C2c3ccccc3Sc3ccccc32)CC1 | inactive | inactive | inactive | inactive | inactive | inactive | inactive | inactive | inactive | 23.9 µM (active) | 23.9 µM (active) | – | – | – | – | – | – | – | –
COc1ccc(C(=O)N2CCN(CC(=O)N3CCOCC3)CC2)cc1 | inactive | inactive | inactive | inactive | – | inactive | inactive | – | inactive | inactive | inactive | inactive | inactive | inactive | 2.37 | inactive | inactive | inactive | –
CCOC(=O)C(F)(F)F | inactive | inactive | – | – | – | inactive | inactive | inactive | inactive | inactive | inactive | inactive | inactive | inactive | 6.21 | inactive | inactive | inactive | –
NC(=O)C(c1ccccc1)(c1ccccc1)[C@@H]1CCN(CCc2ccc3c(c2)CCO3)C1 | inactive | inactive | inactive | inactive | 21.3 µM (active) | inactive | – | inactive | 21.3 µM (active) | 21.3 µM (active) | 23.9 µM (active) | inactive | – | 21.3 µM (active) | – | – | inactive | inactive | -1.44% [at 42.5 µM]
O=C(OCCCCCCOC(=O)c1ccccc1)c1ccccc1 | inactive | inactive | inactive | inactive | inactive | – | – | – | inactive | inactive | inactive | inactive | – | inactive | – | – | inactive | inactive | –
CCO[Si](CCCCl)(OCC)OCC | inactive | inactive | – | – | inactive | inactive | inactive | inactive | inactive | inactive | – | inactive | inactive | inactive | 0.203 | inactive | inactive | inactive | –
CC(C)(C)OCC1CO1 (centres undefined) | inactive | inactive | – | inactive | inactive | inactive | inactive | inactive | inactive | inactive | inactive | inactive | inactive | inactive | -2.11 | inactive | – | inactive | –
CCOc1ccc(N=Nc2ccc(/C=C/c3ccc(N=Nc4ccc(OCC)cc4)cc3S(=O)(=O)O)c(S(=O)(=O)O)c2)cc1 | inactive | inactive | – | – | inactive | inactive | inactive | inactive | inactive | inactive | – | inactive | inactive | inactive | -1.09 | inactive | – | inactive | –
